PubChem BioAssay (NCATS)
Records with an inconclusive call do not appear. Calls of active or inactive are those of the source. Unless noted, calls follow the shape of the dose curve; as a rule, active = well fitted curve in the direction sought with a large enough effect; inconclusive = small, poorly fitted or top-dose-only effect, or another doubt; inactive = no such curve, though single readings can be large; an effect the other way counts as inactive or inconclusive.

Assays:
[1] = AP1 Signaling Pathway (AID 357; active = well fitted curve in either direction with a large enough effect, not every such curve was filed as active;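 also: ME-180 reporter cells stimulated with EGF at its EC50 level; % is scaled to controls: 0 for no effect and ±100 for the full control effect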); details: ME-180 AP-1-bla reporter, EGF-induced, beta-lactamase ratio, 5 h; at 38 µM (top of the series)
In short: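 AP-1-bla ME-180 cells, Opti-MEM + 0.5% dialyzed FBS, plated overnight 37 °C. Cpd titration + EC50 EGF, 5 h 37 °C. CCF4 2.5 h RT; ex 405, em 460/530 ratio → %activity, AC50.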

[2] = NFAT Signaling Pathway (AID 444; active = well fitted curve in either direction with a large enough effect, not every such curve was filed as active;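 also: carbachol stimulus at about its EC50 of 1 µM final; % is scaled to controls: 0 for no effect and ±100 for the full control effect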); details: Jurkat NFAT-bla M1, carbachol, beta-lactamase ratio, 5 h; at 38 µM (top of the series)
In short: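 Jurkat cells carrying an NFAT-driven β-lactamase reporter and co-transfected muscarinic M1 receptor were treated with compound plus carbachol (1 uM final, an EC50 level) for 5 h at 37 °C. CCF4 loading followed for 1 h at RT; 460/530 nm ratio gave %activity.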

[3] = Stat Signaling Pathway (AID 446; active = well fitted curve in either direction with a large enough effect, not every such curve was filed as active;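 also: ME-180 cervical cancer cells given 40 pM IL-6 alongside compound; SIE-controlled beta-lactamase reporter measured as 460/530 nm FRET emission ratio; % is scaled to controls: 0 for no effect and ±100 for the full control effect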); details: ME-180 SIE beta-lactamase reporter, IL-6 stimulated, 5 h; at 38 µM (top of the series)
In short: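 ME-180 SIE-bla cells; overnight plating; cpd + IL-6 40 pM, 5 h, 37 C; LiveBLAzer 2.5 h RT; 460/530 nm emission ratio. Normalized to 300 pM IL-6 and 125 nM JAK inhibitor controls.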

[4] = target: Glucocorticoid receptor (Homo sapiens) (UniProt P04150); test: GR-GFP Redistribution (AID 450;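 active = compounds whose dose series gives a full or clear partial fitted curve of increased nuclear translocation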; also: potency is read from the fitted curve at half-maximal effect); details: U2OS GR-GFP nuclear translocation, laser cytometry, 2 h
Chain of Glucocorticoid receptor (Homo sapiens) (P04150 whole entry, looked up, the tested form may be a part): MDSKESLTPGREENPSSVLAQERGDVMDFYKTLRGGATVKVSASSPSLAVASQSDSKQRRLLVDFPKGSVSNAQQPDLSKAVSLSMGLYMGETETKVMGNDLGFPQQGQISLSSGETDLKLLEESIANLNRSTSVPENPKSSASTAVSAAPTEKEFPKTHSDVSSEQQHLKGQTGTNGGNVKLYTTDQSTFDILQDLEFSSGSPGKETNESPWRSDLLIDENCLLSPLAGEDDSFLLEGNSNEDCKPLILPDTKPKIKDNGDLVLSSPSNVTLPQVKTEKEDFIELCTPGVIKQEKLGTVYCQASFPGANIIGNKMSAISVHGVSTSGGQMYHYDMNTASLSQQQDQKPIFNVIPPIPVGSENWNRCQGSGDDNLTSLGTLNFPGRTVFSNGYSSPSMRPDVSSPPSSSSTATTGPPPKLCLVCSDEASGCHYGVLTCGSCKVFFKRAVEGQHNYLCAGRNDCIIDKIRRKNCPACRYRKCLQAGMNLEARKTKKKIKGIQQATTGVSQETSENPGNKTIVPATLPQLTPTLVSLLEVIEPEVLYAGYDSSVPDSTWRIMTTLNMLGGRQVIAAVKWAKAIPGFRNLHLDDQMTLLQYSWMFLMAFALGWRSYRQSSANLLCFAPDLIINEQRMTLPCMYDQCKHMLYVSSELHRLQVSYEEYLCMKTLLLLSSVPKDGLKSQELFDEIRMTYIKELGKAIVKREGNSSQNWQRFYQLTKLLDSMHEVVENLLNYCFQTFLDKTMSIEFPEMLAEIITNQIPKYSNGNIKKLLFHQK

[5] = target: Glucocorticoid receptor (Homo sapiens) (UniProt P04150); test: GR-EFC Redistribution (AID 451; calls by dose curve; also: potency is read from the fitted curve at half-maximal effect); details: CHO-K1 GR-EFC translocation, beta-gal luminescence, 2 h
In short: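 CHO-K1 cells stably expressing nuclear-localized β-gal enzyme acceptor and GR fused C-terminally to the enzyme donor fragment; ligand-driven nuclear translocation restores β-gal by complementation. Compounds titrated up to 46 uM final, 2 h at 37 °C; luminescence read.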

[6] = target: Mitogen-activated protein kinase 10 (Mus musculus) (UniProt Q61831); test: JNK3 AlphaScreen Assay (AID 530; active = well fitted curve in either direction with a large enough effect, not every such curve was filed as active;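 also: kinase came from lysate of stimulated human HepG2 cells; signal reports phosphorylation of biotinylated GST-cJun 1-79 at Ser73 with 10 µM ATP; % is scaled to controls: 0 for no effect and ±100 for the full control effect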)
In short: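 JNK3 came from HepG2 lysates pre-activated with IL-1beta and TNF-alpha and phosphorylated biotinylated GST-cJun (1-79) at 10 uM ATP, pH 7.6, room temperature. Compounds were titrated. AlphaScreen signal used anti-phospho-cJun (Ser73) antibody.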

[7] = target: 3',5'-cyclic-AMP phosphodiesterase 4B (Homo sapiens) (UniProt Q07343); test: qHTS Assay for Inhibitors of PDE-IV (AID 607; active = well fitted activation curve with a large enough effect in the main read-out, with a control signal flat, not every such curve was filed as active; also: % of control where 0% means no effect)
Chain of 3',5'-cyclic-AMP phosphodiesterase 4B (Homo sapiens) (Q07343 whole entry, looked up): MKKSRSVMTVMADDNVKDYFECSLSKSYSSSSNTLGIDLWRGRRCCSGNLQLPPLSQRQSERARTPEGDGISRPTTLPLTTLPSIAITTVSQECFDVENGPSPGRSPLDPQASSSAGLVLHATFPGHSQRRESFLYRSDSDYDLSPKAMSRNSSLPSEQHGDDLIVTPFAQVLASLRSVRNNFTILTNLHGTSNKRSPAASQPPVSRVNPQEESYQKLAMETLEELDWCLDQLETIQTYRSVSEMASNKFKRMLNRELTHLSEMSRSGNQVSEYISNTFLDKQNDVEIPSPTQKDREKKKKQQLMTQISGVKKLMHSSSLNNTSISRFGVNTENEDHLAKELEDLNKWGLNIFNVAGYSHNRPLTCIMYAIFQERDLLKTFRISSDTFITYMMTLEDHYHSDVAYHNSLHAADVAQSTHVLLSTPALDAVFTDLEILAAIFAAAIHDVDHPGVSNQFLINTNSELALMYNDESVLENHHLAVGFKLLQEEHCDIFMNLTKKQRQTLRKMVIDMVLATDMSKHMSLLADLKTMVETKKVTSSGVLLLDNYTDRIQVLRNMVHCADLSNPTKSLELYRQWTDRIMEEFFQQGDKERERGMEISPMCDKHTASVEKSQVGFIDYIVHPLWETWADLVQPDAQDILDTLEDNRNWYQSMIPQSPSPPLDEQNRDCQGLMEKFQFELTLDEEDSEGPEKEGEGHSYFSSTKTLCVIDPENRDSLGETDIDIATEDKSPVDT
In short: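 ACTOne HEK293 cells carry a modified cAMP-gated CNG channel and express endogenous PDE4; plated 1000 cells/well, compounds up to 22.9 uM final. Membrane-potential dye fluorescence (ex 535/em 590) was read; parental cells received 10 uM forskolin + 100 uM RO 20-1724.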

[8] = target: Guanine nucleotide-binding protein G(i) subunit alpha-1 (Homo sapiens) (UniProt P63096); test: qHTS Assay for Inhibitors of RGS12 GoLoco Motif Activity (Green Fluorophore) (AID 879);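 also: 0% = labeled peptide with Gαi1 and full inhibition = labeled peptide alone without protein; negative values mean loss of peptide binding seen as reduced polarization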
Chain of Guanine nucleotide-binding protein G(i) subunit alpha-1 (Homo sapiens) (P63096 whole entry, looked up): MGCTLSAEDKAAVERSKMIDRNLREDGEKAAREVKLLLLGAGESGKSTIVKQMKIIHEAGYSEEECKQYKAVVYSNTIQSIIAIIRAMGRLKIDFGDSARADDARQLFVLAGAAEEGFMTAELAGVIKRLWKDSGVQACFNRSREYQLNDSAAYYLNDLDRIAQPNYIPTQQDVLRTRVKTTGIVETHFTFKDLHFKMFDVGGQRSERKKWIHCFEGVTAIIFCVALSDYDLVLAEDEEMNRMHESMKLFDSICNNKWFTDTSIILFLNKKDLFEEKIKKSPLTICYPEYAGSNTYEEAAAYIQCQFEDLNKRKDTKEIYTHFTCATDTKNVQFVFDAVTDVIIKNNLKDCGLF
In short: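 Fluorescence polarization assay: 50 nM Gαi1 with 10 nM FITC-labeled RGS12 GoLoco peptide in 10 mM Tris pH 7.5, 150 mM NaCl, 0.1 mM GDP, 0.05% NP40, 10 min at room temperature with compound.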

[9] = target: Cytochrome P450 2C9 (Homo sapiens) (UniProt P11712); test: qHTS Assay for Inhibitors and Substrates of Cytochrome P450 2C9 (AID 883); also: % is scaled to controls: 0 for no effect and ±100 for the full control effect; nearly all actives have a fitted effect of over 60% in size
Chain of Cytochrome P450 2C9 (Homo sapiens) (P11712 whole entry, looked up): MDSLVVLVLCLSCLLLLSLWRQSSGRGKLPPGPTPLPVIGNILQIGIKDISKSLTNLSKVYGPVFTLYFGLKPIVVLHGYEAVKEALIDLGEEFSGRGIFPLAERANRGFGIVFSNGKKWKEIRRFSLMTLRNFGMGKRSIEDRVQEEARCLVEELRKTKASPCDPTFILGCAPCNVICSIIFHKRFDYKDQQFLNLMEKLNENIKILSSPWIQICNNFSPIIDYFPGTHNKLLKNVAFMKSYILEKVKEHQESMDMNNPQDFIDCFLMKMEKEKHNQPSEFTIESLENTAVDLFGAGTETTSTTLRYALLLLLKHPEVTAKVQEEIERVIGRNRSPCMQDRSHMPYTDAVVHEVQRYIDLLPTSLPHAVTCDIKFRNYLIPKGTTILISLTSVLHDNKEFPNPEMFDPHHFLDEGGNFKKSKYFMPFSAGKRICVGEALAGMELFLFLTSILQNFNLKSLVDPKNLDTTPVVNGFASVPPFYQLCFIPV
In short: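 CYP2C9 deoxyluciferin hydroxylation, 37C, 60 min with NADPH regeneration; 10nM enzyme, 100uM Luciferin-H (KM). Glo detection reagent stopped reaction; luminescence normalized to sulphaphenazole (57uM) full inhibition.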

[10] = target: Cytochrome P450 3A4 (Homo sapiens) (UniProt P08684); test: qHTS Assay for Activators of Cytochrome P450 3A4 (AID 885); also: nearly all actives have a fitted effect of over 65% in size
Chain of Cytochrome P450 3A4 (Homo sapiens) (P08684 whole entry, looked up): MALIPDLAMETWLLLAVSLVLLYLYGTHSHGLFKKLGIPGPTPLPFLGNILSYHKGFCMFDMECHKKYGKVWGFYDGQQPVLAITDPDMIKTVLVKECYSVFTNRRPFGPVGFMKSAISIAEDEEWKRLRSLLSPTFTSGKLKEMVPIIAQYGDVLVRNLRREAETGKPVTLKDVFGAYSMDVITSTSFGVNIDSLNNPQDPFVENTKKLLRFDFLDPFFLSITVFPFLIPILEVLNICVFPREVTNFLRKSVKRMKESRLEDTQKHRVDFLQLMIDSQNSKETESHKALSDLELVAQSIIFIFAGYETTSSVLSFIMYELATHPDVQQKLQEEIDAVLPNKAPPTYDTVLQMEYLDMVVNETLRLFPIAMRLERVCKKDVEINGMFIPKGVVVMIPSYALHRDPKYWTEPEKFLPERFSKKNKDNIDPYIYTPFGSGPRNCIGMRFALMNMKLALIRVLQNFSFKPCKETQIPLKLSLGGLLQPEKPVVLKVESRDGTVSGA
In short: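 20nM CYP3A4 + 25uM Luciferin-PPXE (=KM), 200mM KPO4; cpd 10 min RT; NADPH regen, 60 min RT; stop w/ detection buffer, 20 min; luminescence. Normalized to 57 uM ketoconazole.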

[11] = qHTS Assay for Identification of Small Molecule Agonists for Thrombopoietin (TPO) Signaling Pathway (AID 917); also: % is scaled to controls: 0 for no effect and ±100 for the full control effect
In short: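 We measured Glycoprotein IIb promoter–luciferase output in IL-3-starved Ba/F3 murine cells expressing the human TPO receptor after 24 hrs at 37 C with compounds and 26 pM TPO.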

[12] = target: Pyruvate kinase (Leishmania mexicana) (UniProt Q27686); test: qHTS Validation Assay for Inhibitors of Leishmania Mexicana Pyruvate Kinase (AID 945);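 also: 0% = DMSO only neutral control wells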
Chain of Pyruvate kinase (Leishmania mexicana) (Q27686 2-499 E452W): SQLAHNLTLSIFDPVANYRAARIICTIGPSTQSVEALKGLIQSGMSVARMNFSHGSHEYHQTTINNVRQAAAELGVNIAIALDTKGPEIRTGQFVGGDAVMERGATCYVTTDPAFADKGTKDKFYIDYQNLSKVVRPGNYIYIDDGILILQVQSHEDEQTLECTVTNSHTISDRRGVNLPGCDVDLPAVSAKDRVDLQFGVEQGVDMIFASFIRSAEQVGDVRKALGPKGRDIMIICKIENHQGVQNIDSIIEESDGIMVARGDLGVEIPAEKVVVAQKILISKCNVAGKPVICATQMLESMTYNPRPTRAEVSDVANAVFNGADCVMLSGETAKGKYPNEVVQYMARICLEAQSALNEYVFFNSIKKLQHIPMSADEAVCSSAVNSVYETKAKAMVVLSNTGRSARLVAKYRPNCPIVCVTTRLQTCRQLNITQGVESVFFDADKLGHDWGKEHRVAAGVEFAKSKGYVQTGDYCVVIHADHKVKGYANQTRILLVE
In short: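 Eight-point qHTS titrations in triplicate, data normalized to DMSO neutral control. Reaction: 0.2 nM LmPYK E451W mutant, 0.5 mM PEP, 0.1 mM ADP, 7 mM MgCl2, pH 7.2, one hour at room temperature; luminescent ATP detection.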

[13] = target: Pyruvate kinase PKM (Homo sapiens) (UniProt P14618); test: qHTS Assay for Activators of Human Muscle Pyruvate Kinase (AID 954; active = well fitted curve in the direction sought with a large enough effect, not every such curve was filed as active;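 also: 0% = uninhibited enzyme and -100% = no enzyme or full thiadiazolimine inhibition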)
Chain of Pyruvate kinase PKM (Homo sapiens) (P14618 whole entry, looked up): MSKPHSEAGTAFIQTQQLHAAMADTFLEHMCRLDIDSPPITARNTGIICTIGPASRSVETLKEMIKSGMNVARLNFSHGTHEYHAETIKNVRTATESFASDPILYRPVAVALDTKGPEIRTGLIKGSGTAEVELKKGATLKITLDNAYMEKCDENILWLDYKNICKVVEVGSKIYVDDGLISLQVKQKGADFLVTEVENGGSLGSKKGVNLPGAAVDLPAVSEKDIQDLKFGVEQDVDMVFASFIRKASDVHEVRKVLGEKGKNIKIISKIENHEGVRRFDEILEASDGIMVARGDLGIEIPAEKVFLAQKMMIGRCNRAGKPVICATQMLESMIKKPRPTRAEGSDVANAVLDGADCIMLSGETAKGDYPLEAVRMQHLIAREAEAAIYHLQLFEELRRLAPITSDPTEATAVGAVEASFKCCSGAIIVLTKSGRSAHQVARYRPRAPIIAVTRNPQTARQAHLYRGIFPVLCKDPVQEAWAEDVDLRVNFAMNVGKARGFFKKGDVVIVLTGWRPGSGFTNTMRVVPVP
In short: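 Luminescence from a luciferase ATP-detection/stop reagent reported PKM2 activity. Reactions contained 0.1 nM purified human enzyme, 0.5 mM PEP, 0.1 mM ADP and 7 mM MgCl2 at pH 7.2, run 1 h at RT.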

[14] = target: Alpha-galactosidase A (Homo sapiens) (UniProt P06280); test: Counterscreen for Glucocerebrosidase Inhibitors: qHTS Assay for Human alpha-Galactosidase at pH 4.5 (AID 992); also: 0% is about no effect
Chain of Alpha-galactosidase A (Homo sapiens) (P06280 whole entry, looked up): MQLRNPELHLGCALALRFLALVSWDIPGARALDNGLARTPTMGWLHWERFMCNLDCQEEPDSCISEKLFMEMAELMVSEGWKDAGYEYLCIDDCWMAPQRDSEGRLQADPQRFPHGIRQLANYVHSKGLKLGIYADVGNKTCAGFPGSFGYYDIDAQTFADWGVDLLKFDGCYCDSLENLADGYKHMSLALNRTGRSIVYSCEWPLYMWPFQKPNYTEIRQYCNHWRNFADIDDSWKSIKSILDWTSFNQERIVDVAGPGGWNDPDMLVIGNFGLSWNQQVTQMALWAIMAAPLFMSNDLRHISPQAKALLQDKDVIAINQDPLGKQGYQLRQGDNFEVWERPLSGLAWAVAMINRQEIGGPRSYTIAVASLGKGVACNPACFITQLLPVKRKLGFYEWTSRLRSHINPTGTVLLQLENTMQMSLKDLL
In short: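 Enzyme at 2 nM final was combined with compound (0.7 nM to 77 uM) and 80 uM 4-methylumbelliferyl alpha-D-galactopyranoside in 50 mM citric acid, 0.005% Tween-20, pH 4.5. After 20 min at room temperature, fluorescence was read (Ex 365/Em 440 nm); AC50 came from Hill fits.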

[15] = target: alpha-glucosidase (Oryza sativa, rice) (UniProt Q653V4); test: Counterscreen for Glucocerebrosidase Inhibitors: qHTS Assay for Rice alpha-Glucosidase at pH 5.0 (AID 997);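 also: 0% = full activity with enzyme and -100% = basal without enzyme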
In short: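 Rice alpha-glucosidase (4 nM final) with 400 uM 4-methylumbelliferyl-alpha-D-glucopyranoside in citrate buffer pH 5.0, 20 min at room temperature, stopped at pH 10; fluorescence 365/440 nm, compounds 0.7 nM–77 uM, AC50 from Hill fits.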

[16] = Validation of Assay for Modulators of Lamin A Splicing (AID 1459; active = well fitted curve in the direction sought with a large enough effect in the signal ratio; the % refers to the signal ratio;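 also: cells exposed to compound for two days before reading; 0% is about no effect; ratio rise marks activators and ratio drop marks inhibitors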)
In short: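 Splicing correction is reported by an EGFP-containing lamin A minigene in stably transfected S3 HeLa cells, while DsRed2 controls for viability and nonspecific signal. Cells are exposed to compounds for 48 hrs before the GFP over RFP ratio is taken.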

[17] = target: DNA repair nuclease/redox regulator APEX1 (Homo sapiens) (UniProt P27695); test: qHTS Validation Assay for Inhibitors of the Human Apurinic/apyrimidinic Endonuclease 1 (APE1) (AID 1705)
Chain of DNA repair nuclease/redox regulator APEX1 (Homo sapiens) (P27695 whole entry, looked up): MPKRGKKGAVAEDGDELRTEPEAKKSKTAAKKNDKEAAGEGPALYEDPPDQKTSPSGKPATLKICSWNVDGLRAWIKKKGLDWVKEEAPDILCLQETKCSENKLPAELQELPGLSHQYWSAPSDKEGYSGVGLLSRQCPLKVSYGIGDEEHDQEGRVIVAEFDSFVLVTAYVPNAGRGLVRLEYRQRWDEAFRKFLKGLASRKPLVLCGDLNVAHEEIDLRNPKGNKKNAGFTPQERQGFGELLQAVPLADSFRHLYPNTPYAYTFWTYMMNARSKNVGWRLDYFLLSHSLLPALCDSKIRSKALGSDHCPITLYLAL
In short: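 Endonuclease activity of human APE1 is followed as dequenching when the enzyme incises a tetrahydrofuran abasic site in a short duplex labelled 5'-TAMRA/3'-BHQ-2 (50 nM final), after 15 min enzyme–compound preincubation at room temperature.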

[18] = Counterscreen for APE1 Inhibitors: Fluorescent Dye Displacement Validation Assay (AID 1707);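 also: plate controls were ThO with dsDNA and no compound for no effect and ThO without dsDNA for full effect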
In short: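 Thiazole Orange displacement from dsDNA: 250 nM ThO with 50 nM TAMRA-labelled abasic-site (tetrahydrofuran) duplex in 50 mM Tris-HCl pH7.5, 50mM NaCl, 2 mM MgCl2, 0.01% Tween-20. Loss of endpoint fluorescence (ex 480 nm, em 540 nm) flags DNA binders.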

[19] = target: Endonuclease 4 (Escherichia coli (strain K12)) (UniProt P0A6C1); test: Counterscreen for APE1 Inhibitors: qHTS Validation Assay for Inhibitors of Endonuclease IV (AID 1708); also: % is scaled to controls: 0 for no effect and ±100 for the full control effect
In short: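 2 nM enzyme was preincubated with compounds for 15 min at room temperature in 50 mM Tris-HCl pH 7.5, 50 mM NaCl, 2 mM MgCl2, 1 mM DTT, 0.01% Tween-20. 50 nM THF-abasic TAMRA/BHQ-2 duplex substrate started the reaction.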

COc1[nH]c2ccc(F)cc2c1C(=O)OCC1CCN(CCNS(C)(=O)=O)CC1
inactive: activity change, negative = inhibition [1] 1.52% | activity change, negative = inhibition [2] 0.0444% | activity, negative = inhibition [3] 16.9% | Potency [4] > 46 µM | Potency [5] > 46 µM | Potency [6] | Potency [7] | outcome [8] | Potency [9] | Potency [10] | Potency [11] | Potency [12] | outcome [13] | outcome [14] | outcome [15] | outcome [16] | Potency [17] | Potency [18] | Potency [19]
